# Most compounds without a hit are left out; they make up all but 2.6% or so of the library.
# ABHD5-PLIN5 inh – inhibitors of human ABHD5-perilipin-5 interaction. Q00G26+Q8WTS1. Split G. princeps luciferase complementation, luminescence, 4 h. inhibition, % at 4 µM. 360,000 tested, 0.78% active. AID 602281;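 active means inhibition above the mean inhibition across every tested compound plus 3 SD, cut at about 22% in these data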;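 further: 0% = DMSO only wells and the 100% control is not disclosed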
# Rce1 inh – yeast Ras-converting enzyme inhibition; 290,000 tested, 0.27% active; yeast membranes, quenched prenylated peptide cleavage fluorescence; Q03530; calls only;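 active means fall in fluorescence gain of 50% or more versus controls, with final raw signal at or below 3038400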;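 further: plate controls were neutral control wells for no effect and wells lacking membranes for full effect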
# Target sequence (Q03530 whole entry, looked up): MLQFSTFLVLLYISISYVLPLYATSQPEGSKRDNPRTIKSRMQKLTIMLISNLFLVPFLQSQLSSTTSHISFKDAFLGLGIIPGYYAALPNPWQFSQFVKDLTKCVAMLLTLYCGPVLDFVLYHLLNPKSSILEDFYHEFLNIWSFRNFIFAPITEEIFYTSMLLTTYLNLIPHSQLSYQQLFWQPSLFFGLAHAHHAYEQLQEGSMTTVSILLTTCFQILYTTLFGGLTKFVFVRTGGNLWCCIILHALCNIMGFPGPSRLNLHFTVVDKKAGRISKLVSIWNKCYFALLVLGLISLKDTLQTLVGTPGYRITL
# Exocytosis inh – lytic granule exocytosis inhibition; inhibition, % at 10 µM; 360,000 tested, 0.66% active; AID 651702; TALL-104 LAMP-1 surface exposure, flow cytometry; cells stimulated with thapsigargin and PMA;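 active means inhibition above about 55%, limit read from the data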
# Platelet DG rel – modulates dense granule release in human platelets; human platelet-rich plasma, SFLLRN dense granule ATP release, luminescence; inhibition, %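 (compounds screened at 7.5 µM in platelet-rich plasma)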; 300,000 tested, 0.22% active; AID 1663;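 active means mean replicate score, as percent of positive control, at or above 50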
# M18AAP inhibitor – blocks P. falciparum M18 aspartyl aminopeptidase. inhibition, % at 7.35 µM. recombinant PfM18AAP, H-Glu-NHMec fluorogenic cleavage. AID 1822. 290,000 tested, 1.2% active;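 active means inhibition above the campaign mean inhibition over all tested compounds plus 3 SD, cut at about 28% in these data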;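 further: 0% = plate median of test compound wells and 100% = 2 mM ZnCl2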
# ABHD5 PLIN5 conf – confirmation of human ABHD5-PLIN5 interaction inhibitors | shares compounds with ABHD5-PLIN5 inh | biochemical ABHD5-PLIN5 interaction, luminescence | inhibition, % at 4 µM | 2,200 tested, 67% active; in the data active means inhibition above about 23%;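 further: 0% = DMSO vehicle wells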
# HNF4 split-luc – HNF4 split-luciferase signal hit, counter-screen. shares compounds with ABHD5-PLIN5 inh. HNF4 dimerization, luminescence, biochemical. inhibition, % at 4 µM. 2,200 tested, 77% active;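 active means mean inhibition across replicate wells exceeding the computed hit threshold, cut at about 13% in these data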;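 further: light from luciferase halves that rejoin when HNF4 fusion proteins dimerize; 0% = DMSO only wells and the 100% control is not given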
# Active calls of the source: *; i = inactive; ? = inconclusive; . = no result shown.
SMILES,ABHD5-PLIN5 inh,Rce1 inh,Exocytosis inh,Platelet DG rel,M18AAP inhibitor,ABHD5 PLIN5 conf,HNF4 split-luc
CC(O)CNc1cc(N)c([N+](=O)[O-])cc1[N+](=O)[O-] (stereo not given),23.6*,i,-1.6,-16.8,-5.2,7.1,5.9
O=C(c1ccc2c(c1)OCO2)C1CCCN(C(=O)C2CCOCC2)C1 (stereo not given),6.7,i,0.4,-5.4,-6.2,.,.
CCCOc1ccccc1-n1sc2c(c1=S)-c1cc(OC)cc3c1N(C(=O)C3=O)C2(C)C,35.2*,.,-1.9,-0.7,-3.2,78.5*,67.3*
CC(=O)C(=Cc1ccc(-c2ccccc2)cc1)C(=O)c1ccccc1,95.5*,.,34.2,.,.,98.2*,95.9*
Cc1ccc(/C=C/C(=O)N2CC(=O)Nc3ccccc32)o1,25.4*,i,1.7,7.1,-35.7,19.7,29.8*
COc1ccc(-n2nnnc2S(=O)(=O)Cc2ccc(C(=O)O)cc2)cc1,54.3*,.,0.8,2.7,-97.8,78.8*,81.3*
COc1cc(/C=C2/SC(=S)N(Cc3ccccc3)C2=O)ccc1O,-6.5,i,-3.8,11.6,-7.9,.,.
COc1ccccc1-c1cc(C(=O)NC2CCN(C)CC2)c2ccc(Cl)c(C)c2n1,31.7*,i,52.2,-0.5,-4.7,19.7,-2.7
O=C(O)CCc1nc(-c2ccccc2)no1,1.0,i,3.0,-0.1,-1.8,.,.
CCOC(=O)CC(S(=O)(=O)c1ccccc1)S(=O)(=O)c1ccccc1,51.8*,.,33.1,.,.,38.3*,88.5*
O=S(=O)(c1ccc(F)cc1)N1CCN(Cc2cc3c(cc2Br)OCCO3)CC1,-12.7,.,3.5,.,.,.,.
CCOc1ccc(S(=O)(=O)N(CC(=O)NCc2cccnc2)c2ccc(F)cc2)cc1,40.1*,i,-6.1,9.9,0.7,1.2,-5.1
COc1ccc(NS(=O)(=O)c2ccc(C)c(C(=O)NCCCN3CCCC3=O)c2)cc1,23.4*,.,-2.3,.,.,4.4,3.5
Cc1cccc(NC(=O)CC(C)(C)C)c1,-2.5,i,5.8,-2.0,-3.0,.,.
O=C1C(=Cc2ccco2)CCCC1=Cc1ccco1,38.8*,.,6.1,.,.,53.5*,63.5*
COc1ccc(NC(=O)N(C2CCCCC2)C(C)c2ccco2)c(OC)c1 (stereo not given),1.8,i,-0.5,0.4,-10.9,.,.
CCC(=O)Nc1cccc(C(=O)/C=C/c2ccccc2)c1,67.6*,i,2.7,0.6,3.2,75.0*,53.1*
C=C1C(=O)[C@]23C[C@H]1CCC2[C@@]1(C)C(C[C@@H]3O)[C@](C)(C(=O)OC)CC[C@@H]1OC(C)=O (stereo not given in full),77.6*,.,13.2,.,.,84.7*,108.7*
Cc1nnc(SCC(=O)Nc2nccs2)n1C(C)C,0.0,i,-0.1,1.2,1.7,.,.
CCn1c(C)c(CS(=O)(=O)c2ccccc2)[nH]c1=O,33.8*,i,37.6,-0.7,-8.7,57.4*,76.8*
Cc1ccc(C(=O)/C=C/c2ccccc2[N+](=O)[O-])cc1,51.7*,i,4.4,6.5,6.3,84.5*,78.1*
CSC1=NC(C)(C)C=C(/C=C/c2c(Cl)cccc2Cl)N1,7.2,i,0.2,12.6,17.1,.,.
O=C(C=Cc1cccnc1)c1ccccc1,74.0*,.,4.0,.,.,84.1*,81.3*
O=C(/C=C/c1cccc(Br)c1)c1ccc2c(c1)OCO2,32.9*,i,37.8,3.6,24.1,74.4*,62.7*
CCOC(=O)CCCCCN(Cc1ccccc1)S(=O)(=O)c1ccc([N+](=O)[O-])cc1,-1.5,i,12.2,-3.3,-11.6,.,.
SMILES,ABHD5-PLIN5 inh,Rce1 inh,Exocytosis inh,Platelet DG rel,M18AAP inhibitor,ABHD5 PLIN5 conf,HNF4 split-luc
COc1ccccc1NC(=O)C(C)N(C)CC(=O)Nc1cccc2ccccc12 (stereo not given),-1.0,.,5.2,.,.,.,.
O=C(C(=Cc1ccccc1)CN1CCCCC1)c1ccccc1,46.7*,.,4.5,.,.,77.3*,65.1*
C=C1C(=O)[C@]23C[C@H]1CC[C@H]2[C@]1(C)[C@@H](OC(C)=O)CC[C@@](C)(C(=O)OC)[C@H]1C[C@@H]3OC(C)=O,55.9*,.,3.2,.,.,70.7*,97.9*
O=C(/C=C/c1ccc(O)c(O)c1)c1ccc(S(=O)(=O)N2CCCCCC2)cc1,32.0*,i,-3.0,-16.1,59.8*,69.6*,67.5*
CC1(C)COC(/C=C/c2cccc([N+](=O)[O-])c2)=N1,28.8*,i,0.2,-0.1,4.6,45.7*,49.1*
CCC(Sc1nc2sc(C(=O)OC)c(C)c2c(=O)n1N)C(=O)N(CC)CC (stereo not given),-7.0,i,-1.5,11.0,-4.3,.,.
CCN1/C(=C/C=C/c2oc3ccc(-c4ccccc4)cc3[n+]2CC)Oc2ccc(-c3ccccc3)cc21,37.1*,i,28.6,3.8,-0.8,92.1*,59.9*
CCOP(=O)(c1ccccc1Cl)C1(O)CCCCC1 (stereo not given),-2.7,i,0.2,-1.7,0.9,.,.
COCc1cc(C)nc(SCc2ccc(F)cc2)c1C#N,-9.1,i,-11.4,-1.3,-13.4,.,.
O=C(NCc1cccnc1)/C(=C/c1ccc(-c2ccc(Cl)cc2)o1)S(=O)(=O)c1ccccc1,79.6*,i,86.7*,-2.3,-9.5,97.4*,88.1*
O=C1C(=Cc2ccccc2[N+](=O)[O-])Cc2ccccc21,28.1*,.,3.2,.,.,50.9*,46.3*
CC(C)c1nc2cc(C(=O)N3CCN(c4cnccn4)CC3)ccc2o1,-0.1,.,4.0,-3.3,-3.1,.,.
CC1=NNC(=O)/C1=C\c1cn(-c2ccccc2)nc1-c1ccccc1,74.0*,i,43.7,4.0,65.7*,98.7*,101.4*
Cc1[nH]nc(-c2ccc(O)cc2O)c1Oc1ccccc1,23.7*,i,-4.0,5.4,-4.9,18.0,35.8*
COCCCNc1nc(N)c([N+](=O)[O-])c(NCC2CCCO2)n1 (stereo not given),-2.9,i,-1.9,-2.9,0.7,.,.
CC1(C)COC(c2cc([N+](=O)[O-])ccc2Cl)=N1,1.6,i,-0.1,-0.7,-11.9,.,.
COc1ccc(-c2sc3ccccc3c2-c2ccc(O)cc2)cc1,-3.7,.,7.0,.,.,.,.
Cc1cccc(C)c1OCc1cc(C(=O)N2CCC(c3ccncc3)CC2)no1,4.8,i,12.8,?,-3.3,.,.
CC(=O)Nc1ccccc1C(F)(F)F,5.8,i,-5.9,2.8,4.3,.,.
Cc1ccccc1NC(=O)NC1(C(=O)N2CCC(O)CC2)CCCCC1,0.6,i,-3.2,-3.2,1.0,.,.
O=C(/C=C/c1cc(Br)ccc1O)c1ccco1,81.8*,i,11.0,-5.3,13.0,98.2*,97.0*

# High-throughput results: PubChem, several laboratories
